Several values for one entry are separate records, joined by “and”; a condition that tells them apart may be missing. Equal values may be shown once. Inconclusive results are not listed. Some structures have more than one record in an assay (separate samples or runs), and their calls can disagree. Activity calls are given as the source filed them. How the source made its calls: active means hit-call score of the fitted dose curve at least 0.9, where 1 is the maximum; inconclusive means response in the unintended direction; inactive means score below 0.9.

Chain of human Peripheral-type Benzodiazepine Receptor (PBR), TSPO (gene 706) (P30536 whole entry, looked up): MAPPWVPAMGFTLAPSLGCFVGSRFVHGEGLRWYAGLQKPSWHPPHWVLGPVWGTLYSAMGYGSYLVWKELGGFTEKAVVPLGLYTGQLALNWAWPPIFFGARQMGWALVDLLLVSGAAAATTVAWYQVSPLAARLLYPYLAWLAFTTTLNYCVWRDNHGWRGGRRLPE
Chain of human Androgen Receptor (AR), AR (gene 367) (P10275 whole entry, looked up): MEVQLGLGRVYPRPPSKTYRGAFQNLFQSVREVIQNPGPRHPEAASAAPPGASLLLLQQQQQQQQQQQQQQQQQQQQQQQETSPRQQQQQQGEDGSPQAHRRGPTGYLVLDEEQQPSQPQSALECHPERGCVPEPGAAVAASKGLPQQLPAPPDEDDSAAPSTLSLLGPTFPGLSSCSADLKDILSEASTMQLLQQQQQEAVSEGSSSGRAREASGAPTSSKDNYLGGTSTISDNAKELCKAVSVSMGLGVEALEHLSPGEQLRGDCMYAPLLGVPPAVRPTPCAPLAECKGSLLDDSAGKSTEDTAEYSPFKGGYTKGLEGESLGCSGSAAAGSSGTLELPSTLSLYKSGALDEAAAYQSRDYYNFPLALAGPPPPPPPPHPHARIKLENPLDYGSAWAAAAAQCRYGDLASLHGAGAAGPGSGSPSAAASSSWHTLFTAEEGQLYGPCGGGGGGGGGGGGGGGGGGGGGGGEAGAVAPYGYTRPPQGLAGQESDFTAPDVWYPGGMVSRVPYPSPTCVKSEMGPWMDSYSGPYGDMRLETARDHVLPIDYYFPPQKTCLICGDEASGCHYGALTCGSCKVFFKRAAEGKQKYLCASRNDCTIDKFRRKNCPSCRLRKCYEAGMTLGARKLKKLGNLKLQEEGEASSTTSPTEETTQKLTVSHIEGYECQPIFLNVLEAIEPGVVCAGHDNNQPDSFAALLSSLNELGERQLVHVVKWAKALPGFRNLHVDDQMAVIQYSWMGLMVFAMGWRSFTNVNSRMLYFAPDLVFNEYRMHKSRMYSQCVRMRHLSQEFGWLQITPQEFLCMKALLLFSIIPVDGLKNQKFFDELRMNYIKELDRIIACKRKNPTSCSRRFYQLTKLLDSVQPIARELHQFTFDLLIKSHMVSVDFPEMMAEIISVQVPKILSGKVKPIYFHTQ

The first assay has as its target human Peripheral-type Benzodiazepine Receptor (PBR), TSPO (gene 706) (UniProt P30536). Description: NVS_MP_hPBR: NovaScreen (NVS) Membrane Protein Assay for human Peripheral-type Benzodiazepine Receptor (PBR) (AID 2283331).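 Further: hits reduce radioligand binding relative to DMSO baseline.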 In a few lines: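 Using human colon-derived membranes, this one-endpoint binding test reads radioligand loss by scintillation after 1 h. Screening started at 25 uM in duplicate, with positive and negative controls on every plate, and actives moved to dose series.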
As to `Oc1ccc(C(c2ccc(O)cc2)C(Cl)(Cl)Cl)cc1`, the molecule was classed as inactive.

For `CCOC(=O)NCCOc1ccc(Oc2ccccc2)cc1`, the molecule was classed as inactive. Take `CN(C)C(=O)Nc1ccc(Cl)c(Cl)c1`: the AC50 (usually the concentration giving half of the maximal activity seen) is 19.9 µM (active). On to `S=C(S)NCCNC(=S)S.[Mn+2].[S-]C([S-])=NCCN=C([S-])[S-].[Zn+2]`, for which the AC50 was 9.51 µM (active) and 4.71 µM (active) and 3.45 µM (active).

For `CCCCC(CC)COC(=O)c1ccccc1C(=O)O` (stereo not given), the AC50 is 39.2 µM (active). As for `COC(=O)CSc1cc(N=c2sc(=O)n3n2CCCC3)c(F)cc1Cl`, the molecule was called inactive. The same measure, in the same setting: next, `C[C@]12CC[C@@H]3c4ccc(O)cc4C[C@@H](CCCCCCCCCS(=O)CCCC(F)(F)C(F)(F)F)[C@H]3[C@@H]1CC[C@@H]2O` (stereo not given in full): “inactive”; `S=C([S-])NCCNC(=S)[S-].[Mn+2]`: “inactive”.

With `COC(=O)c1ccccc1C(=O)O`, the molecule was classed as inactive. As to `CCCN(CCC)C(=O)SCC`, the outcome was inactive.

As for `CCCCOCCOCCOCc1cc2c(cc1CCC)OCO2`, the AC50 was 26.9 µM (active). Consider `CCCCC(CC)CN1C(=O)C2C3C=CC(C3)C2C1=O` (stereo not given), for which the molecule was classed as inactive. Same read-out and setting: the same measure for `CCNc1nc(N)nc(Cl)n1`: “inactive”. Take `CCN(CC)C(=O)c1cccc(C)c1`: the AC50 is 20.1 µM (active).

For `CCCCCOC(=O)COc1cc(N2C(=O)C3=C(CCCC3)C2=O)c(F)cc1Cl`, the AC50 is 2.72 µM (active). Regarding `CC(=O)S[C@@H]1CC2=CC(=O)CC[C@]2(C)[C@H]2CC[C@@]3(C)[C@@H](CC[C@@]34CCC(=O)O4)[C@H]12`, the molecule was classed as inactive. For the molecule `CC(C)CCCCCCc1ccc(O)cc1`, the call was inactive. Take `CC1(C)C(C=C(Cl)Cl)C1C(=O)OCc1cccc(Oc2ccccc2)c1` (stereo not given): the AC50 was 40.2 µM (active).

For the molecule `CC(=O)[C@H]1CC[C@H]2[C@@H]3CCC4=CC(=O)CC[C@]4(C)[C@H]3CC[C@]12C`, the AC50 is 1.75 µM (active) and 1.51 µM (active) and 4.64 µM (active).

As for `C=CCOC(Cn1ccnc1)c1ccc(Cl)cc1Cl` (stereo not given), the AC50 is 10.6 µM (active). Take `CC(C)(c1ccc(O)cc1)c1ccc(O)cc1`: the call was inactive. Take `CCCCCCC(C)OC(=O)COc1nc(F)c(Cl)c(N)c1Cl` (stereo not given): the molecule was called inactive. Consider `CCCCOC(=O)[C@@H](C)Oc1ccc(Oc2ccc(C(F)(F)F)cn2)cc1`, for which the molecule was classed as inactive. Turning to `COc1nc(C)nc(NC(=O)NS(=O)(=O)c2ccccc2OCCCl)n1`, the result was inactive.

A further assay has as its target human Androgen Receptor (AR), AR (gene 367) (UniProt P10275). Put plainly: NVS_NR_hAR: NovaScreen (NVS) Nuclear Receptor Binding Assay for human Androgen Receptor (AR) (AID 2283332). In a few lines: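 Actives from a duplicate 25 uM single-point screen went on to concentration series. Read-out after 20 h was scintillation counting of displaced radioligand in LnCAP extract, with DMSO as baseline.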
As for `CSC(=O)c1cccc2nnsc12`, the result was inactive. Consider `O=C(c1ccc(O)cc1O)c1ccc(O)cc1O`, for which the AC50 is 1.39 µM (active). As for `C[C@]12CC[C@@H]3c4ccc(O)cc4C[C@@H](CCCCCCCCCS(=O)CCCC(F)(F)C(F)(F)F)[C@H]3[C@@H]1CC[C@@H]2O` (stereo not given in full), the molecule was called inactive. On the same count and under the same terms, next, `CCCN(CCC)C(=O)SCC`: “inactive”. Turning to `CC(C)(c1ccc(O)cc1)c1ccc(O)cc1`, the AC50 is 9.86 µM (active) [middle of 4 runs] and the molecule was classed as inactive.
